The results in this text go back to PubChem BioAssay (Tox21).

A number with no mark means an inactive call. Records with an inconclusive call do not appear. The source made the active and inactive calls. Unless noted, calls follow the shape of the dose curve; as a rule, active = well fitted curve in the direction sought with a large enough effect in the repeat runs; inconclusive = weak or mixed curves; inactive = no such curve, though single readings can be large; an effect the other way counts as inactive or inconclusive.

Test [1] addresses Thyrotropin receptor (Homo sapiens) (UniProt P16473). Kind of test: qHTS assay to identify small molecule antagonists of the thyroid stimulating hormone receptor (TSHR) signaling pathway (AID 1259385; calls by dose curve; also: nearly all actives have a fitted effect of over 20% in size). The procedure, abridged:
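Antagonist mode: compound-treated TSHR-expressing HEK293 cells were stimulated with 1.5 ng/mL TSH (final) in presence of Ro20-1724 for 30 min at RT. HTRF cAMP detection after 1 h; each compound tested at 15 concentrations, triplicate.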
Background: Quantitative high-throughput screening tests each substance at several concentrations.

A short description of test [2]: qHTS assay to identify small molecule agonists of the estrogen receptor alpha (ER-alpha) signaling pathway in the presence of an antagonist - cell viability counter screen (AID 1259386).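 Also: series mostly up to about 92 µM; cells exposed to compounds for 22 h at 37 °C before the viability read; nearly all actives have a fitted effect of over 30% in size.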 The procedure, abridged:
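The test measures whether compounds kill ER-alpha reporter cells (VM7Luc4E2) under antagonist co-treatment (ICI-182,780, 10.0nM). Fluorescence from CellTiter-Fluor is read after a 22hr exposure.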

Test [3] addresses Progesterone receptor (Homo sapiens) (UniProt P06401). Kind of test: qHTS assay to identify small molecule agonists of the progesterone receptor (PR) signaling pathway (AID 1346784; calls by dose curve; also: nearly all actives have a fitted effect of over 30% in size; also: potency is read from the fitted curve at half-maximal effect). In outline:
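Agonist mode, quantitative HTS format in a HEK 293T line expressing a UAS-controlled beta-lactamase reporter; 16 hr compound exposure at 37C in 2% charcoal-stripped FBS, then LiveBLAzer B/G FRET fluorescence.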

Test [4] has the same target. Kind of test: qHTS assay to identify small molecule antagonists of the progesterone receptor (PR) signaling pathway (AID 1346795; active = well fitted inhibition curve with a large enough effect in the signal ratio in the repeat runs, not every such curve was filed as active; the % refers to the signal ratio; also: potency is read from the fitted curve at half-maximal effect). In outline: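 HEK293T PR-UAS-bla reporter cells in charcoal-stripped serum (2%) received compound after a 6 hr settling period, followed by R5020 agonist at 1 nM final; 16 hr incubation preceded the FRET substrate step and fluorescence measurement.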

A short description of test [5]: qHTS assay to identify small molecule antagonists of the progesterone receptor (PR) signaling pathway - cell viability counter screen (AID 1346798). Also: series mostly up to about 92 µM; nearly all actives have a fitted effect of over 50% in size. In outline: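 Same-well multiplex: after 16 hr at 37C with compound and R5020 stimulation, HEK293T cells carrying a UAS-bla reporter received LiveBLAzer substrate (2 hr RT), then CellTiter-Glo (30 min RT) for luminescent viability.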

Test [6] in a line: qHTS assay to identify small molecule agonists of the progesterone receptor (PR) signaling pathway - cell viability counter screen (AID 1346799; calls by dose curve; also: nearly all actives have a fitted effect of over 45% in size). In outline:
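Counter screen for cytotoxicity: compound-treated PR-UAS-bla HEK293T cells (16 hr, 37C, 5% CO2) were assayed with CellTiter-Glo, luminescence measured after 30 min at room temperature.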

A short description of test [7]: qHTS assay to identify small molecule agonists of the TGF-beta/Smad signaling pathway - cell viability counter screen (AID 1346829). Also: top concentration of the series differs between compounds; nearly all actives have a fitted effect of over 45% in size. The procedure, abridged: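 Luminescence from CellTiter-Glo, read after a 30 min room-temperature incubation, gives cell viability of SBE-bla HEK 293T cells treated 5 hr with compounds at 37 C.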
The nature of test [8]: qHTS assay to identify small molecule agonists of the TGF-beta/Smad signaling pathway (AID 1346859; active = well fitted activation curve with a large enough effect in the signal ratio in the repeat runs, not every such curve was filed as active; the % refers to the signal ratio; also: series mostly up to about 77 µM). The procedure, abridged: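 Smad-responsive beta-lactamase reporter cells (HEK 293T) received compounds from DMSO stocks after overnight attachment, were incubated 5 hr, then treated 2 hr with FRET substrate before dual-emission fluorescence measurement (405 nm excitation).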

The target in test [9] is Thyrotropin-releasing hormone receptor (Homo sapiens) (UniProt P34981). Kind of test: qHTS assay to identify small molecule antagonists of the thyrotropin-releasing hormone receptor (TRHR) signaling pathway (AID 1346877; active = well fitted inhibition curve with a large enough effect in the repeat runs, not every such curve was filed as active; also: series mostly up to about 51 µM). The procedure, abridged:
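Overnight-plated (18 h, 37 °C) HEK293 cells expressing TRHR were dye-loaded 2 h, treated with compound, then stimulated with TRH at 1 nM final. Fluorescence intensity was captured every second for 3 min.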

Test [10] is described as follows: qHTS assay to identify small molecule antagonists of the TGF-beta/Smad signaling pathway - cell viability counter screen (AID 1346824). Also: nearly all actives have a fitted effect of over 50% in size. In outline: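 Cytotoxicity counter-screen run in the same wells as the beta-lactamase Smad reporter read: CellTiter-Glo luminescence after 30 min at room temperature. HEK 293T SBE-bla cells had 5 hr compound exposure at 37 C with TGF-beta1 (0.25 ng/mL stock).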
% is scaled to controls: 0 for no effect and ±100 for the full control effect.

Thyrotropin receptor (Homo sapiens), sequence (P16473 whole entry, looked up): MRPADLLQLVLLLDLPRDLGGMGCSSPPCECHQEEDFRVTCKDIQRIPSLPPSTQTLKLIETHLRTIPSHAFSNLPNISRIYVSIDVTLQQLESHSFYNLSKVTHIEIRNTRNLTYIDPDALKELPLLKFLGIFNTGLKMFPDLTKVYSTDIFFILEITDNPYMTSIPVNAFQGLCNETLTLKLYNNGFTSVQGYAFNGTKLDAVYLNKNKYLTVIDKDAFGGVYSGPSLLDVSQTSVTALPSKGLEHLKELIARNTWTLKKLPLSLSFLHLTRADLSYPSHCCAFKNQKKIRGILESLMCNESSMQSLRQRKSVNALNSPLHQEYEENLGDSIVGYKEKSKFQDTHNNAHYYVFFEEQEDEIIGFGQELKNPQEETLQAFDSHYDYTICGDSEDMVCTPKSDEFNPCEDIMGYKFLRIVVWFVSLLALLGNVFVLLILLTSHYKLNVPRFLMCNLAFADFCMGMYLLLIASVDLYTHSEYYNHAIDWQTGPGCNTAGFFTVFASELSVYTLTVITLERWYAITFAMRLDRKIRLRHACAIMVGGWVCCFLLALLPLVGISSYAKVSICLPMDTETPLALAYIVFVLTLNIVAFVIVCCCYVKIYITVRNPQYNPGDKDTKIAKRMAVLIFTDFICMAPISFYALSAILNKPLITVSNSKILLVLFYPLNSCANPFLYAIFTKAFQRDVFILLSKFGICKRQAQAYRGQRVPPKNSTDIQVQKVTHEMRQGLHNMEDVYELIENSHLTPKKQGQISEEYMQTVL
Progesterone receptor (Homo sapiens), sequence (P06401 whole entry, looked up): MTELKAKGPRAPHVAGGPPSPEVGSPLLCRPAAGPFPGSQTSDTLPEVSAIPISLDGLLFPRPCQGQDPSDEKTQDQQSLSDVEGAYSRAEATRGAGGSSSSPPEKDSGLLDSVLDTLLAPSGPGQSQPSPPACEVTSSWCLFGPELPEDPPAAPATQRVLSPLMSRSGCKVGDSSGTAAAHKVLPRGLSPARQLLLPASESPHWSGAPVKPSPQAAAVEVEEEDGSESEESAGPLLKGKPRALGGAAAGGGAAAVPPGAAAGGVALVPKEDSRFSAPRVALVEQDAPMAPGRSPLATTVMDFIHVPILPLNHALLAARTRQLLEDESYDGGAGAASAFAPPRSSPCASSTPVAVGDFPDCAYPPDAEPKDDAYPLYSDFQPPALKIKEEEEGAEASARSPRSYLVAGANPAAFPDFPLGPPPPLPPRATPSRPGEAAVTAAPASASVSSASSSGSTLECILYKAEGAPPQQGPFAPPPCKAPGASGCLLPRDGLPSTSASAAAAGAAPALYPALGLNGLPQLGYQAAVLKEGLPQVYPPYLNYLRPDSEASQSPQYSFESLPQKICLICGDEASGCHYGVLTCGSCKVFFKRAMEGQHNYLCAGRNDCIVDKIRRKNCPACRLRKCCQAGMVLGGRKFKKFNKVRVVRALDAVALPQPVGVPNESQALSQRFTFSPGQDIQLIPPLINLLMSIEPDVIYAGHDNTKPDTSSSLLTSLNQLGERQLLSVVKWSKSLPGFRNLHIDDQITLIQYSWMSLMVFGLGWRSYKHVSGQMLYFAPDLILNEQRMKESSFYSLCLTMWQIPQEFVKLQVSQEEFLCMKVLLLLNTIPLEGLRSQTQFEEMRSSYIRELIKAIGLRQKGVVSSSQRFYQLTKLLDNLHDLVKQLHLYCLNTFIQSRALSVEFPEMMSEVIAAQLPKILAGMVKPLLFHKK
Thyrotropin-releasing hormone receptor (Homo sapiens), sequence (P34981 whole entry, looked up): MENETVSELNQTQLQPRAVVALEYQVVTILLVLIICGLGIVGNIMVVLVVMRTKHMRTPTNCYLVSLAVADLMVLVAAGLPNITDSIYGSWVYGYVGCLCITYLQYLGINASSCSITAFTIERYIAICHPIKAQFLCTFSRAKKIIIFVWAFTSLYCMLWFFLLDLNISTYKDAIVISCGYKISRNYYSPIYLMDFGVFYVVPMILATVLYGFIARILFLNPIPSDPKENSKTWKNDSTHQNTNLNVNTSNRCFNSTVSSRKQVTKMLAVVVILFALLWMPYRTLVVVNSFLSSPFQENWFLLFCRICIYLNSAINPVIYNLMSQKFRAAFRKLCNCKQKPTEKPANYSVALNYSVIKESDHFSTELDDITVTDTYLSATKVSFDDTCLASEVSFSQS

`O=C(O)C(=O)Cc1c[nH]c2ccccc12`: the Potency result in [1], in [2], in [3], in test [4], in test [5] and in test [6] was “inactive” in each case. Besides, the compound was classed as inactive in [7], in [8] and in [9].

As to `O=C1CCC(C2CCCCC2)CC1`, the Potency result in test [1], in test [2], in [3], in [4] and in test [5] was “inactive” each time. Further, the compound was classed as inactive in test [7], in test [8] and in test [9].

As to `O=C1C=CC(=O)O1`, the Potency result in test [1], in [2], in [3], in test [5] and in [6] was “inactive” in each case. Further, the compound was classed as inactive in test [10], in test [7], in test [8] and in test [9].

As to `CC(C)(CO)[C@@H](O)C(=O)NCCC(=O)O`, the Potency result in test [1], in [2] and in test [3] was “inactive” each time. Further, the call in test [10], in [7] and in test [8] was inactive.

Turning to `O=S(=O)(O)C(F)(F)F`, the Potency result in test [1], in [2], in test [3] and in test [6] was “inactive” in each case. The outcome in test [10], in test [7], in [8] and in [9] was inactive.

Turning to `CC1=C2[C@H](/C=C(\C)C(=O)O)CC[C@@H](C)[C@H]2CC1`, the Potency result in test [1], in [2], in [3], in test [5] and in test [6] was “inactive” in each case. Moreover, the compound was classed as inactive in test [10], in test [7] and in test [9].

In the case of `Cc1ccc([N+](=O)[O-])cc1Cl`, the Potency entry in test [1], in [2], in test [3], in test [4] and in test [5] was “inactive” in each case. In addition, the result in [7] and in [8] was inactive.

Take `CCc1nnc(NS(=O)(=O)c2ccc(N)cc2)s1`: the Potency result in [1], in [2], in test [3], in [4] and in [5] was “inactive” throughout. Further, the outcome in test [10], in test [7] and in [8] was inactive.

On to `CCCCCCCCCCCCCCCCOP(=O)([O-])OCC[N+](C)(C)C`, for which the Potency result in [1], in [2], in test [3], in [4] and in [5] was “inactive” each time. The call in test [10], in test [7] and in test [8] was inactive.

With `c1ccc(CN(CC2=NCCN2)c2ccccc2)cc1`, the Potency entry in test [1], in test [2], in test [3], in test [5] and in test [6] was “inactive” each time. Also, the outcome in [10], in test [7] and in [8] was inactive.

Take `Cc1ccc([N+](=O)[O-])c(N)c1`: the Potency entry in [1], in [2], in test [3] and in test [6] was “inactive” each time. Moreover, the Potency in test [4] was 59.6 µM (active). Moreover, the call in test [7], in test [8] and in test [9] was inactive.

For the compound `COc1ccc2nc(NC(=O)Nc3ccccc3)sc2c1`, the Potency entry in test [1], in [2], in test [3], in test [5] and in test [6] was “inactive” each time. In addition, the compound was classed as inactive in [10], in test [7] and in [9].

Consider `CN1CCN(C2=Nc3cc(F)ccc3Cc3ccccc32)CC1`, for which the Potency result in [1], in test [2], in test [3] and in test [6] was “inactive” in each case. Further, in [4], the Potency was 18.8 µM (active). Besides, the compound was called inactive in [10], in test [7], in test [8] and in test [9].

Turning to `CCC/C=C/CO`, the Potency result in test [1], in [2], in test [3], in [4] and in test [5] was “inactive” in each case. In addition, the result in [7], in test [8] and in [9] was inactive.

Consider `CC1=CC(=O)CC(C)(C)C1=O`, for which the Potency result in test [1], in test [2], in test [3], in [5] and in [6] was “inactive” in each case. Also, the result in test [7], in [8] and in test [9] was inactive.

On to `CCOC(=O)c1cc(=O)c2c(OCC(COc3cccc4oc(C(=O)OCC)cc(=O)c34)OC(=O)[C@@H](N)CCCCN)cccc2o1`, for which the Potency entry in test [1], in test [2], in test [3], in test [4] and in test [6] was “inactive” in each case. Also, the outcome in test [10] and in test [7] was inactive.

Consider `C=C(C)C(=O)OCCOP(=O)(O)O`, for which the Potency result in test [1], in test [2], in [3], in test [4] and in test [6] was “inactive” in each case. The outcome in test [7] and in [9] was inactive.

For `CN1CCN(c2c(F)cc3c(=O)c(C(=O)O)cn(CCF)c3c2F)CC1`, the Potency result in test [1], in test [2], in [3], in test [5] and in [6] was “inactive” each time. For the same compound, the compound was called inactive in test [10], in [7] and in test [9].

For the compound `CCCC1CCC(=O)O1` (centres undefined), the Potency entry in test [1], in test [2], in test [3], in [5] and in test [6] was “inactive” throughout. Also, the compound was called inactive in test [7] and in test [8].

With `CCOc1ccc(OCC)c(Cl)c1`, the Potency entry in test [1], in test [2], in [3], in test [5] and in test [6] was “inactive” each time. Further, the compound was classed as inactive in test [10], in [7], in test [8] and in [9].

Regarding `NC(=O)NS(=O)(=O)c1ccc(Cl)cc1`, the Potency result in test [1], in test [2], in [3], in test [4] and in test [5] was “inactive” each time. The result in [7], in test [8] and in [9] was inactive.

Regarding `C[C@@H]1CN(c2c(F)c(F)c3c(=O)c(C(=O)O)cn(C4CC4)c3c2F)C[C@H](C)N1`, the values for the activity change, negative = inhibition in [1] and in [4] were -7.61% [at 19 µM] and 6.07% [at 18.9 µM], respectively. Further, the activity change, negative = cytotoxicity was 0.208% [at 19 µM] in test [2] and -0.146% [at 15.8 µM] in test [7]. Besides, the activation was 4.11% [at 19 µM] in [3] and -1.32% [at 15.8 µM] in test [8]. In addition, the Potency entry in test [5] is “inactive”. In addition, in test [10], the viability change, negative = cytotoxic was 0.903% [at 15.8 µM]. The activity, negative = inhibition in [9] was -3.72% [at 10.5 µM].

As to `Cc1cc2nc(N)sc2cc1C`, the Potency result in [1], in test [2], in test [3], in [5] and in test [6] was “inactive” in each case. Moreover, the outcome in test [7] and in [8] was inactive.

As for `COC(=O)N[C@H](C(=O)N[C@@H](Cc1ccccc1)[C@@H](O)CN(Cc1ccc(-c2ccccn2)cc1)NC(=O)[C@@H](NC(=O)OC)C(C)(C)C)C(C)(C)C`, the Potency result in test [1], in test [2], in [3], in [4] and in test [5] was “inactive” throughout. The outcome in test [10], in test [7], in test [8] and in test [9] was inactive.

Turning to `CN(C)Cc1ccccc1`, the Potency result in test [1], in test [2], in [3], in test [4] and in [6] was “inactive” in each case. Further, the result in test [10], in test [7] and in test [8] was inactive.

Turning to `OCc1ccccc1O`, the Potency result in [1], in [2], in test [3], in [4] and in test [6] was “inactive” in each case. For the same compound, the outcome in [10], in test [7] and in test [8] was inactive.

Consider `CCOC(=O)NCCC[Si](OCC)(OCC)OCC`, for which the Potency entry in test [1], in test [2], in test [3], in test [4] and in [6] was “inactive” in each case. Further, the compound was classed as inactive in test [10], in test [7], in [8] and in test [9].

With `CC(=O)OC(C)OC(C)=O`, the Potency result in test [1], in [2], in test [4] and in [6] was “inactive” throughout. For the same compound, the Potency in [3] is 50 µM (active). The result in test [10], in [7], in test [8] and in test [9] was inactive.

Turning to `NCCCN1CCN(CCCN)CC1`, the Potency result in test [1], in test [2], in test [3], in test [4] and in test [6] was “inactive” each time. In addition, the result in test [10], in test [7], in test [8] and in test [9] was inactive.
